The record followed here is PubChem BioAssay (NCATS).

Structures are written as SMILES. Inconclusive results are not listed. Calls of active or inactive are those of the source. Calls come from the whole dose curve; as a rule, active = well fitted curve in the direction sought with a large enough effect; inconclusive = small, poorly fitted or top-dose-only effect, or another doubt; inactive = no such curve, though single readings can be large; an effect the other way counts as inactive or inconclusive.

Assay [1] can be described thus: qHTS of pediatric cancer cell lines to identify multiple opportunities for drug repurposing: Primary screen for BT-37 cells (AID 1347094). Note: potency is the fitted concentration of half-maximal effect. The gist of the method: (§1)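 Following a 5-hour attachment period, cells at 500-1,000/well received compounds and were cultured for 48 hours. CellTiter-Glo was added and luminescence read to estimate viable, metabolically active cells.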

Assay [2] in a line: qHTS of pediatric cancer cell lines to identify multiple opportunities for drug repurposing: Primary screen for NB-EBc1 cells (AID 1347095). Note: potency is the fitted concentration of half-maximal effect. The gist of the method: as §1
Assay [3] in a line: qHTS of pediatric cancer cell lines to identify multiple opportunities for drug repurposing: Primary screen for U-2 OS cells (AID 1347096). Note: nearly all actives have a fitted effect of over 50% in size. Note: potency is the fitted concentration of half-maximal effect. The gist of the method:
(§2)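 Viability after 48 h compound treatment at 37C, 500-1,000 cells/well, read as ATP luminescence with CellTiter-Glo. Primary screens used 11-point (MIPE, 0.78 nM-46 µM) or 8-point (NPC, 0.59 nM-46 µM) final concentrations; follow-up screens used 11-point dilutions.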

Assay [4] is described as follows: qHTS of pediatric cancer cell lines to identify multiple opportunities for drug repurposing: Primary screen for Saos-2 cells (AID 1347097). Note: nearly all actives have a fitted effect of over 40% in size. Note: potency is the fitted concentration of half-maximal effect. The gist of the method: as §1
Assay [5] can be described thus: qHTS of pediatric cancer cell lines to identify multiple opportunities for drug repurposing: Primary screen for SK-N-SH cells (AID 1347098). Note: nearly all actives have a fitted effect of over 65% in size. Note: potency is the fitted concentration of half-maximal effect. The gist of the method: (§3)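 Cells (500-1,000/well) rested 5 h, then received compounds for 48 h; metabolically active cells were measured by CellTiter-Glo luminescence. Final concentrations spanned up to 46 µM (MIPE, 11-point) or 0.59 nM-46 µM (NPC, 8-point) in primary screens, 11-point in follow-ups.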

A short description of assay [6]: qHTS of pediatric cancer cell lines to identify multiple opportunities for drug repurposing: Primary screen for NB1643 cells (AID 1347099). Note: nearly all actives have a fitted effect of over 50% in size. Note: potency is the fitted concentration of half-maximal effect. The gist of the method: as §1
Assay [7] in a line: qHTS of pediatric cancer cell lines to identify multiple opportunities for drug repurposing: Primary screen for Rh18 cells (AID 1347102). Note: nearly all actives have a fitted effect of over 65% in size. Note: potency is the fitted concentration of half-maximal effect. The gist of the method: as §2
A short description of assay [8]: qHTS of pediatric cancer cell lines to identify multiple opportunities for drug repurposing: Primary screen for OHS-50 cells (AID 1347103). Note: nearly all actives have a fitted effect of over 40% in size. Note: potency is the fitted concentration of half-maximal effect. The gist of the method:
as §3

A short description of assay [9]: qHTS of pediatric cancer cell lines to identify multiple opportunities for drug repurposing: Primary screen for RD cells (AID 1347104). Note: nearly all actives have a fitted effect of over 55% in size. Note: potency is the fitted concentration of half-maximal effect. The gist of the method:
as §1

Assay [10] is described as follows: qHTS of pediatric cancer cell lines to identify multiple opportunities for drug repurposing: Primary screen for MG 63 (6-TG R) cells (AID 1347105). Note: nearly all actives have a fitted effect of over 50% in size. Note: potency is the fitted concentration of half-maximal effect. The gist of the method: as §1
The nature of assay [11]: qHTS of pediatric cancer cell lines to identify multiple opportunities for drug repurposing: Primary screen for control Hh wild type fibroblast cells (AID 1347106).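 Note: series mostly up to about 46 µM; a drop in luminescence marks cytotoxicity and a rise apparent proliferation; nearly all actives have a fitted effect of over 55% in size.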 The gist of the method:
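Cells (500-1,000/well) in growth media were settled 5 h at 37 degrees C, then given compounds for 48 h. Viability was read as CellTiter-Glo luminescence. Primary runs used MIPE at 11 points (0.78 nM-46 µM) and NPC at 8 points (0.59 nM-46 µM); follow-ups used 11 points.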

Assay [12] in a line: qHTS of pediatric cancer cell lines to identify multiple opportunities for drug repurposing: Primary screen for Rh30 cells (AID 1347107). Note: nearly all actives have a fitted effect of over 75% in size. Note: potency is the fitted concentration of half-maximal effect. The gist of the method: as §2
The nature of assay [13]: qHTS of pediatric cancer cell lines to identify multiple opportunities for drug repurposing: Primary screen for Rh41 cells (AID 1347108). Note: nearly all actives have a fitted effect of over 70% in size. Note: potency is the fitted concentration of half-maximal effect. The gist of the method:
as §1

Assay [14] in a line: qHTS of pediatric cancer cell lines to identify multiple opportunities for drug repurposing: Primary screen for BT-12 cells (AID 1347101). Note: nearly all actives have a fitted effect of over 25% in size. Note: potency is the fitted concentration of half-maximal effect. The gist of the method:
as §3

The nature of assay [15]: qHTS of pediatric cancer cell lines to identify multiple opportunities for drug repurposing: Confirmatory screen for A673 cells (AID 1347110). Note: nearly all actives have a fitted effect of over 65% in size. Note: potency is the fitted concentration of half-maximal effect. The gist of the method: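 Cells plated at 500-1,000/well were treated five hours later with multi-point dilutions up to 46 µM final. After two days, CellTiter-Glo was added and luminescence read.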
A short description of assay [16]: qHTS of pediatric cancer cell lines to identify multiple opportunities for drug repurposing: Confirmatory screen for SK-N-MC cells (AID 1347111).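 Note: potency is the fitted concentration of half-maximal effect; cells exposed to compound for 48 h before the readout; nearly all actives have a fitted effect of over 70% in size.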 The gist of the method: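 SK-N-MC cells at 500-1,000 cells/well in growth media were pre-incubated 5 h, then exposed to compounds at 11-point dilutions for 48 h at 37 degrees C, 5% CO2. Viability was read as CellTiter-Glo luminescence.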

Assay [17] is described as follows: qHTS of pediatric cancer cell lines to identify multiple opportunities for drug repurposing: Confirmatory screen for BT-12 cells (AID 1347112). Note: nearly all actives have a fitted effect of over 55% in size. Note: potency is the fitted concentration of half-maximal effect. The gist of the method:
as §2

Assay [18] in a line: qHTS of pediatric cancer cell lines to identify multiple opportunities for drug repurposing: Primary screen for LAN-5 cells (AID 1347100). Note: potency is the fitted concentration of half-maximal effect. The gist of the method: as §2
The nature of assay [19]: qHTS of pediatric cancer cell lines to identify multiple opportunities for drug repurposing: Confirmatory screen for NB1643 cells (AID 1347109). Note: nearly all actives have a fitted effect of over 45% in size. Note: potency is the fitted concentration of half-maximal effect. The gist of the method:
as §2

Assay [20] in a line: qHTS of pediatric cancer cell lines to identify multiple opportunities for drug repurposing: Confirmatory screen for LAN-5 cells (AID 1347113). Note: nearly all actives have a fitted effect of over 65% in size. Note: potency is the fitted concentration of half-maximal effect. The gist of the method: as §2

Take `OC[C@H]1OC(O)C[C@@H](O)[C@H]1O` (stereo partly drawn): the Potency entry in assay [1], in [2], in [3], in assay [4], in [5] and in assay [6] was “inactive” each time. Moreover, the Potency entry in assay [7], in [8], in assay [9], in assay [10], in assay [11] and in assay [12] was “inactive” in each case. For the same compound, the Potency result in assay [13] was “inactive”.
As for `O=C(C=CC=Cc1ccc2c(c1)OCO2)N1CCCCC1`, the Potency result in assay [1], in [2], in assay [3], in [4], in assay [5] and in [6] was “inactive” throughout. Moreover, the Potency result in [14], in [7], in [8], in assay [9], in assay [10] and in assay [11] was “inactive” each time. Also, the Potency result in assay [13] and in assay [17] was “inactive” in each case. The Potency was 16.5 µM (active) in assay [15] and 8.27 µM (active) in [16].
`Cc1ccc(O)c(C(CCN(C(C)C)C(C)C)c2ccccc2)c1` (stereo not drawn): the Potency result in assay [1], in [2], in [3], in assay [4], in assay [5] and in assay [6] was “inactive” throughout. In addition, the Potency result in assay [18], in assay [7], in [9], in assay [10], in assay [11] and in assay [13] was “inactive” each time.
Turning to `COc1ccc(Nc2nccc(NCCO)n2)cc1`, the Potency entry in assay [1], in assay [2], in [3], in assay [4], in assay [5] and in assay [18] was “inactive” in each case. Further, the Potency entry in assay [14], in [7], in [8], in assay [9], in [10] and in assay [11] was “inactive” in each case. Moreover, the Potency entry in [12] and in assay [13] was “inactive” in each case.
Regarding `O=C(O)C[C@H](O)C[C@H](O)C=Cc1c(C2CC2)nc2ccccc2c1-c1ccc(F)cc1`, the Potency was 15.3 µM (active) in [1]; 20.9 µM (active) in assay [2]; 9.35 µM (active) in assay [3]; 0.833 µM (active) in [4]; 4.82 µM (active) in [5]; 9.35 µM (active) in assay [6]. Besides, the Potency in [14] is 0.273 µM (active); in assay [7], 4.69 µM (active); in [8], 3.06 µM (active); in [9] it was 18.7 µM (active); in assay [10], 1.48 µM (active); in [13], 4.69 µM (active). Also, the Potency in assay [15] was 2.33 µM (active); in assay [16], 4.65 µM (active).
In the case of `C[C@]12CCC(=O)C=C1[C@@H]1CC1[C@H]1[C@H]3[C@@H]4C[C@H]4[C@@]4(CCC(=O)O4)[C@@]3(C)CC[C@H]12` (stereo partly drawn), the Potency entry in assay [1], in assay [2], in assay [3], in [4], in assay [5] and in assay [6] was “inactive” in each case. The Potency entry in assay [9], in assay [10], in assay [11], in assay [12] and in [13] was “inactive” each time.
Turning to `O=C1c2c(O)cccc2[C@@H]([C@@H]2O[C@H](CO)[C@@H](O)[C@H](O)[C@H]2O)c2cc(CO)cc(O)c21`, the Potency result in assay [1], in [2], in [3], in assay [4], in assay [5] and in assay [18] was “inactive” throughout. For the same compound, the Potency entry in assay [14], in assay [7], in assay [8], in [9], in assay [10] and in assay [11] was “inactive” throughout. Moreover, the Potency result in assay [12], in assay [13], in assay [19], in assay [15] and in assay [20] was “inactive” each time.
Take `C[C@@H](Cc1cc2c(c(C(N)=O)c1)N(CCCO)CC2)NCCOc1ccccc1OCC(F)(F)F`: the Potency result in assay [1], in [2], in assay [3], in assay [4], in assay [5] and in [6] was “inactive” in each case. In addition, the Potency entry in assay [18], in [9], in assay [10], in [11], in assay [12] and in assay [13] was “inactive” throughout.
For the compound `c1coc(CNc2ncnc3nc[nH]c23)c1`, the Potency result in assay [1], in assay [2], in assay [3], in assay [4], in assay [5] and in assay [6] was “inactive” in each case. For the same compound, the Potency entry in assay [7], in assay [8], in assay [9], in assay [10], in assay [11] and in assay [12] was “inactive” throughout. For the same compound, the Potency result in assay [13] was “inactive”.
Regarding `COC1=C(OC)C(=O)C(CC=C(C)CCC=C(C)CCC=C(C)CCC=C(C)CCC=C(C)CCC=C(C)CCC=C(C)CCC=C(C)CCC=C(C)CCC=C(C)C)=C(C)C1=O`, the Potency result in [1], in assay [2], in assay [3], in assay [4], in assay [5] and in assay [6] was “inactive” throughout. Further, the Potency entry in assay [18], in assay [7], in assay [9], in assay [10], in assay [11] and in assay [12] was “inactive” each time. Also, the Potency entry in assay [13] is “inactive”.
For `CN1CCc2c(c3ccccc3n2Cc2ccc(C(=O)NO)cc2)C1`, the Potency is 30.6 µM (active) in [1]; 20.9 µM (active) in assay [2]; 23.5 µM (active) in assay [3]; 18.7 µM (active) in assay [4]; 24.1 µM (active) in assay [5]; 16.6 µM (active) in assay [6]. The Potency in assay [18] was 16.6 µM (active); in assay [7], 18.7 µM (active); in assay [9], 16.6 µM (active); in [12], 20.9 µM (active); in assay [13], 13.2 µM (active). In addition, the Potency entry in assay [11] is “inactive”.
On to `CC(C)c1cc(C(C)C)c(CC(=O)NS(=O)(=O)Oc2c(C(C)C)cccc2C(C)C)c(C(C)C)c1`, for which the Potency was 24.3 µM (active) in assay [1]; 14.8 µM (active) in assay [2]; 18.7 µM (active) in assay [4]; 16.6 µM (active) in [6]; 27.3 µM (active) in assay [8]. Besides, the Potency entry in [3], in assay [5], in [7], in assay [11] and in [12] was “inactive” in each case.
Consider `CC(C)N1[N]C(=C2C=c3cc(O)ccc3=N2)c2c(N)ncnc21`, for which the Potency in assay [1] is 0.344 µM (active); in [2], 0.59 µM (active); in [3] it was 14.8 µM (active); in assay [4], 5.26 µM (active); in assay [5] it was 19.2 µM (active); in [6], 18.7 µM (active). Further, the Potency in assay [8] was 0.273 µM (active); in [9], 1.66 µM (active); in assay [10], 1.18 µM (active); in assay [12] it was 5.9 µM (active); in assay [13], 1.05 µM (active); in assay [19], 10.4 µM (active). Moreover, the Potency is 4.14 µM (active) in assay [15], 2.33 µM (active) in assay [16], 13.1 µM (active) in assay [17] and 2.93 µM (active) in assay [20].
